Test results reported in ChEMBL document CHEMBL3988442, “University of Dundee, Small-Polar-MMV Screening Library” (2021).
For part of these data: Measured potencies and affinities stand elsewhere.

Columns and labels:
Design in all cases: scale not given: direction of the effect not stated beside the values
[1] = target: Protein translocase subunit SecA (Escherichia coli (strain K12)) (UniProt P10408); assay: Assay to Identify E. coli SecA ATPase Inhibitors; assay type: functional; conditions: 30 µM
Protein translocase subunit SecA (Escherichia coli (strain K12)), sequence (P10408 whole entry): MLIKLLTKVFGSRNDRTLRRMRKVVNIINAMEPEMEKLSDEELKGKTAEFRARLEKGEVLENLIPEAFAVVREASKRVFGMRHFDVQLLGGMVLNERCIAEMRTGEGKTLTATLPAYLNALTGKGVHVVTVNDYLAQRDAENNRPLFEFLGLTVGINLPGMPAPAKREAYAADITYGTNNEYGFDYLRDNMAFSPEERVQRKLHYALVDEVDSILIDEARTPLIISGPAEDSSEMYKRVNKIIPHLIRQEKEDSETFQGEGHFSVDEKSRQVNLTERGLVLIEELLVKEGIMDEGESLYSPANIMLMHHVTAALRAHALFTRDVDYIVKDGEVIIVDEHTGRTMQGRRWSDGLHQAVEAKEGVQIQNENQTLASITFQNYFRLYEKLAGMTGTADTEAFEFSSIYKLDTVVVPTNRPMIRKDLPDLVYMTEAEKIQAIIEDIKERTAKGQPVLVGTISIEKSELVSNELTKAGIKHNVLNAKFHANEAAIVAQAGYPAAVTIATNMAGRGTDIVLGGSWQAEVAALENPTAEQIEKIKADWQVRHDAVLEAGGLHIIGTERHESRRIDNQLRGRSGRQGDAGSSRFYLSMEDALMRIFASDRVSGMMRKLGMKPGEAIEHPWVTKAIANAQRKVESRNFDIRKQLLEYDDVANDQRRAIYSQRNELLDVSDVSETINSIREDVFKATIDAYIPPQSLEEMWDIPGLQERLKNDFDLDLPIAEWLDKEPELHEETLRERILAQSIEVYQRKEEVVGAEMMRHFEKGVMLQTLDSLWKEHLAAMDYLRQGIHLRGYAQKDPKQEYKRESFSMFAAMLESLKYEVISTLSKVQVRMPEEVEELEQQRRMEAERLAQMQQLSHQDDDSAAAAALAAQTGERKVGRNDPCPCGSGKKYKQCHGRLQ

[2] = target: T1, Ubiquitin-activating enzyme e1, putative (Leishmania donovani (strain BPK282A1)) (UniProt E9BSI1); assay: Leishmania donovani Ubiquitin Activating Enzyme (LdE1); assay type: functional; conditions: 30 µM
T1 sequence (whole entry): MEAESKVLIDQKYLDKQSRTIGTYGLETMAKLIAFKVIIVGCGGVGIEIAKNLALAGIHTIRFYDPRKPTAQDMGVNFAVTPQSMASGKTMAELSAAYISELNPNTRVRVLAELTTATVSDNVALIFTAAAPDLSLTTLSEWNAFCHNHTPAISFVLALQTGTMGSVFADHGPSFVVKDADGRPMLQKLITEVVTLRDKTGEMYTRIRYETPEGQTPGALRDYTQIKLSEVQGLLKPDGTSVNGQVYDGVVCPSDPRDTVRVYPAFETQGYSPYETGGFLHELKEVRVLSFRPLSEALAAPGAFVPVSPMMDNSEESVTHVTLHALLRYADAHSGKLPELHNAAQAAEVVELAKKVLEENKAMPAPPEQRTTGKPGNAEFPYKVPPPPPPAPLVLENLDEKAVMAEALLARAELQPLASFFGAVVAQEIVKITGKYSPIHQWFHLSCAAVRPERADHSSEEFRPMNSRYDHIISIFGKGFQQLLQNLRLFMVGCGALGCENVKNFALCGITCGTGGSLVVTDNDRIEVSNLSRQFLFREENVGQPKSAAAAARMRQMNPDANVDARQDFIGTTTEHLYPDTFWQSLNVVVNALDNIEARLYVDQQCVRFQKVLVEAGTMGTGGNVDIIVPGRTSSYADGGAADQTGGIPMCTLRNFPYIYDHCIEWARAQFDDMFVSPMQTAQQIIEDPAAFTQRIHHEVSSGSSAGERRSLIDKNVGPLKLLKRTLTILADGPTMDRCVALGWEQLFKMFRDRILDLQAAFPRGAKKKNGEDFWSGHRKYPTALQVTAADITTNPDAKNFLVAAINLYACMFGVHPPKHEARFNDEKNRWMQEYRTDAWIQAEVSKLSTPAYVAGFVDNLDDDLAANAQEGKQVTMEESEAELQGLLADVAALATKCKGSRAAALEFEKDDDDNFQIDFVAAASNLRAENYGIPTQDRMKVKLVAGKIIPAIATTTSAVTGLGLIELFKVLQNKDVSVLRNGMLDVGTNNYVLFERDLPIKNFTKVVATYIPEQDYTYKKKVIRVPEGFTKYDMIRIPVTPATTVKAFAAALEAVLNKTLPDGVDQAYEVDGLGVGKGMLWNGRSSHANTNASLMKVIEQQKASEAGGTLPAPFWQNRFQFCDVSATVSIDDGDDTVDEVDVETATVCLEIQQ

[3] = target: Sialic acid-binding Ig-like lectin 9 (Homo sapiens) (UniProt Q9Y336); assay: Hs-Siglec9 ALPHAscreen SOP 20170721; conditions: 10 µM
Sialic acid-binding Ig-like lectin 9 (Homo sapiens), sequence (Q9Y336 whole entry): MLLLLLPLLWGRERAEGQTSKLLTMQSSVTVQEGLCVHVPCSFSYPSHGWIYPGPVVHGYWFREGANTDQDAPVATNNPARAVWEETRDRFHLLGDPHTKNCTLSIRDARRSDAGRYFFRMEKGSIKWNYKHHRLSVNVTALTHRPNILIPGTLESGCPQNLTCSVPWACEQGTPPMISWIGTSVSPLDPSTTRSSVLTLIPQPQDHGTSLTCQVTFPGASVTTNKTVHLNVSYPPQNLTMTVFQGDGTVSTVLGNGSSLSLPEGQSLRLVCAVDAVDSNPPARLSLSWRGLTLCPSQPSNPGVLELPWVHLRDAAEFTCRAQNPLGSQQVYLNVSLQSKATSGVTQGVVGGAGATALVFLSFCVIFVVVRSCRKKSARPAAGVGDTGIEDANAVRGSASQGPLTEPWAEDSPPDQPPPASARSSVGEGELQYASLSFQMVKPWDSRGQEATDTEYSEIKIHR

Trypanosoma cruzi = assay: Trypanosoma cruzi phosphomannomutase and mannose-1-phosphate guanylyltransferase assay; assay type: functional; conditions: 10 µM
[4] = target: T2, Arginase-2, mitochondrial (Homo sapiens) (UniProt P78540); assay: in vitro enzyme assay to detect the production of urea directly proportional to the activity of Arginase II; assay type: functional; conditions: 33.3 µM; also: in the data most compounds retested in dose-response had high values
T2 sequence (whole entry): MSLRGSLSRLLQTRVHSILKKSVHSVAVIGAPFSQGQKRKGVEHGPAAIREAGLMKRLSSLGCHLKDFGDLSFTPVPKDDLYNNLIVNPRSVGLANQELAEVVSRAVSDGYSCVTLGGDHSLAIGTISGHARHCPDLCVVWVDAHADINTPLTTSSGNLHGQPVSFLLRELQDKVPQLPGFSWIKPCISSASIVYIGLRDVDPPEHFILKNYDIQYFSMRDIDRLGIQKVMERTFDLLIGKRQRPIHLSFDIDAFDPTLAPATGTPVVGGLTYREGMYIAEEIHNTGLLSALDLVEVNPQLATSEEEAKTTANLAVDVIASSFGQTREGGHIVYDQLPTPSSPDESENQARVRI

[5] = target: T3, Proteasome subunit beta (Trypanosoma cruzi) (UniProt O96673); assay: Trypanosoma cruzi proteasome chymotrypsin-like activity (TcProtChymo) assay.; also: in the data most compounds retested in dose-response had high values; assay type: functional; conditions: 9.37 µM
T3 sequence (whole entry): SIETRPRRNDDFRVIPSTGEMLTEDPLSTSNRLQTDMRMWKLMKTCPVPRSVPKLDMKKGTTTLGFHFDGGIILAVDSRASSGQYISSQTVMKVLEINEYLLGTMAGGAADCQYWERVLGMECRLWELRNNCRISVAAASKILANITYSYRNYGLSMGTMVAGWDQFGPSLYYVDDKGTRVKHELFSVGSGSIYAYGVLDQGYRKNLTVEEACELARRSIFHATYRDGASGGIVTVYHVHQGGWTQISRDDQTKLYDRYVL

Homo sapiens = species: Homo sapiens; assay: To identify inhibition of the IFN signalling (Jak-Stat) pathway via expression of an eGFP reporter gene under the control of an IFN-stimulated response element (ISRE) containing MxA promoter.; assay type: functional; conditions: 30 µM
[6] = target: T4, Tyrosyl-tRNA synthetase, putative (Trypanosoma cruzi (strain CL Brener)) (UniProt Q4DSP6); assay: Trypanosoma cruzi tyrosyl tRNA synthetase (TcYRS) _High Tyrosine SOP; assay type: functional; conditions: 30 µM; also: in the data most compounds retested in dose-response had high values
T4 sequence (whole entry): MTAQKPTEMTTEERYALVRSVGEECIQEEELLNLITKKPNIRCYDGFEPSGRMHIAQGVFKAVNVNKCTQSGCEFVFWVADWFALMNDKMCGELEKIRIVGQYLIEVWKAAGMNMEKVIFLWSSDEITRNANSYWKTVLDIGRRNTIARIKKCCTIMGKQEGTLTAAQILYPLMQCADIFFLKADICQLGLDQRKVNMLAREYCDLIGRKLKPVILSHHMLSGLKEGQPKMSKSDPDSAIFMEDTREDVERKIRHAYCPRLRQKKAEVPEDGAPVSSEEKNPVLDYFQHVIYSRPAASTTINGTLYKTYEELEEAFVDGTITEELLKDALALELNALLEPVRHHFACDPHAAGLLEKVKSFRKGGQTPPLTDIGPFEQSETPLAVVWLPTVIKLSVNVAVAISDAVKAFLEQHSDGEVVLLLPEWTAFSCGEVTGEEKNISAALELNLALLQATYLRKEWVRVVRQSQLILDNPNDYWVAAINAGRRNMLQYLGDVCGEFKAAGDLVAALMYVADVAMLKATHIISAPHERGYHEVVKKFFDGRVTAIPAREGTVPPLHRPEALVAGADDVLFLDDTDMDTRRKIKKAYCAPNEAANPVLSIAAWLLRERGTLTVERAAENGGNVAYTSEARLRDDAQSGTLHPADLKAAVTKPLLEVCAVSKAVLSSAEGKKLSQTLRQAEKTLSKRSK

[7] = target: T4, Tyrosyl-tRNA synthetase, putative (Trypanosoma cruzi (strain CL Brener)); assay: Trypanosoma cruzi tyrosyl tRNA synthetase (TcYRS) SOP; assay type: functional; conditions: 30 µM
[8] = target: Chromo domain-containing protein 1 (Saccharomyces cerevisiae (strain ATCC 204508 / S288c) (Baker's yeast)) (UniProt P32657); assay: ScCHD-1 Enzyme Inhibition Assay; assay type: functional; conditions: 30 µM; also: in the data most compounds retested in dose-response had high values
Chromo domain-containing protein 1 (Saccharomyces cerevisiae (strain ATCC 204508 / S288c) (Baker's yeast)), sequence (P32657 whole entry, the tested form may be a part): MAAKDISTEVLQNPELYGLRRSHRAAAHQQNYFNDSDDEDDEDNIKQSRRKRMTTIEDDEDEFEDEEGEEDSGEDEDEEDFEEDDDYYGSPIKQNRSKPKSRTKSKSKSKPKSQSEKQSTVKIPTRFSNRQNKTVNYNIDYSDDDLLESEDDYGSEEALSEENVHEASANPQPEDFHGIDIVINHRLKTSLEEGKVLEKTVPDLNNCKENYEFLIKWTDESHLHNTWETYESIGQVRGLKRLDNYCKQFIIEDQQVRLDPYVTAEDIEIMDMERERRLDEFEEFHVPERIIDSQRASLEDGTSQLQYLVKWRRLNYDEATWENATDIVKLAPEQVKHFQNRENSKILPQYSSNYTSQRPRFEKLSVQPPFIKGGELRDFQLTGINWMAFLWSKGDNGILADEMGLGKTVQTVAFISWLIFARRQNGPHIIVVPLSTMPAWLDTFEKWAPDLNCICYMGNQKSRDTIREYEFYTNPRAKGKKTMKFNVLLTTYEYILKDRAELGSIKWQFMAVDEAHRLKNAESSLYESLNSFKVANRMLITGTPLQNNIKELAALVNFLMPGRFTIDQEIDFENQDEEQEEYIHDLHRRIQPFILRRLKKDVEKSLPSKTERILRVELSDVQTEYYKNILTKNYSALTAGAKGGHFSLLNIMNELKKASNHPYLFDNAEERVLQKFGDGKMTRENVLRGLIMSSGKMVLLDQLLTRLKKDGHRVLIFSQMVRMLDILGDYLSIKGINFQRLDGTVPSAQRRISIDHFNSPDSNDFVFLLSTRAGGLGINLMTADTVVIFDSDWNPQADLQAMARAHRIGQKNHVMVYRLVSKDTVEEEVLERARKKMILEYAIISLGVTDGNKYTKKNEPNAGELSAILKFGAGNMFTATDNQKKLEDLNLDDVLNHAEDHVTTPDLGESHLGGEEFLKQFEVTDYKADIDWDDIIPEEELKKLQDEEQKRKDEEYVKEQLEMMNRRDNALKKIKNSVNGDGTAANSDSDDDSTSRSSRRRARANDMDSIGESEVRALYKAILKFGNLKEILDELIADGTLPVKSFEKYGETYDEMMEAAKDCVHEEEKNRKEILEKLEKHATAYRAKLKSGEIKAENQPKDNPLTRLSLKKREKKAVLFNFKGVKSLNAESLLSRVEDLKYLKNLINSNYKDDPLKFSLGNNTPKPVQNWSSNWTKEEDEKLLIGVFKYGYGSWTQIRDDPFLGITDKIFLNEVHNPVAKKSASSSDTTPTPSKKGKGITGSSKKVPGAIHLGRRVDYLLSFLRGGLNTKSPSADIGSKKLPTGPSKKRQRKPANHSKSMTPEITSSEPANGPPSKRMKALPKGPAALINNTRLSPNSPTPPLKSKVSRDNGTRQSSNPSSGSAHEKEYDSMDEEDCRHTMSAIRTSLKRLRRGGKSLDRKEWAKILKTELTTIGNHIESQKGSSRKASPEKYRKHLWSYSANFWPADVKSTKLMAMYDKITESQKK

Row | Structure (SMILES) | Percent Effect [1] | Percent Effect [2] | Percent Effect [3] | Percent Effect (Trypanosoma cruzi) | Percent Effect [4] | Percent Effect [5] | Percent Effect (Homo sapiens) | Percent Effect [6] | Percent Effect [7] | Percent Effect [8]
1 | O=C1COC2(COCCN(Cc3ccsc3)C2)CN1c1ccc(F)cc1 (stereo not given) | -4.18% | 1.3% | 13.2% | -5.36% | 1.22% | 10.3% | -0.829% | 4.74% | 7.69% | -1.9%
2 | CCc1cc(C(=O)N2CCCC2c2nc(C)c(F)c(O)n2)on1 (stereo not given) | 1.86% | 17.3% | -9.03% | 0.197% | -3.54% | 16.1% | 26.2% | 3.17% | 10% | -19.6%
3 | O=C(CSc1ccccn1)N1C[C@H]2CC[C@@H]1CN(Cc1cscn1)C2 | -11.4% | 0% | 4.87% | -3.78% | -0.35% | 13.9% | 11.3% | -3.72% | -4.88% | -3.86%
4 | Cc1cc(NC(=O)NCC(C)N2CCc3ccccc32)no1 (stereo not given) | -4.79% | 26% | 2.28% | -3.54% | 1.02% | 5.96% | -2.59% | 12.8% | 21.2% | -6.91%
5 | Cc1ccc(N2CCCN(C(=O)c3c(C)oc(C)c3C)CC2)nn1 | -6.08% | 18.7% | 5.84% | 2.61% | -0.887% | 9.92% | 4.96% | 4.74% | 15.4% | -6.9%
6 | CCn1ccnc1CN1CCCN(C(=O)c2cccc(C#N)c2)CC1 | 0.122% | 2.56% | -6.11% | 7.79% | 7.38% | 0.939% | 9.49% | 1.44% | 1.21% | 1.21%
7 | CCn1ccnc1CN1CCCN(C(=O)c2cccn2C)CC1 | -5.36% | 12.8% | -19.1% | 14% | -2.46% | 8.79% | 4.83% | 2.39% | 20.5% | 31.3%
8 | Cc1ccc(S(=O)(=O)N2CCOc3ccccc32)cc1C(N)=O | -0.964% | 10.3% | -14.2% | -4.79% | -2.87% | 10.5% | 34.9% | 0.478% | 8.43% | 17.3%
9 | O=C(c1ccc(F)cc1F)N1C[C@@H](O)[C@H](N2CCOCC2)C1 | -1.31% | 20% | -7.22% | -0.789% | -3.1% | 17.9% | 2.56% | 1.06% | 17.5% | -25.9%
